Reference: PubChem BioAssay (NCATS)
“And” between values parts separate entries of the source, which are not always exact repeats. Equal values may be shown once. Inconclusive results are not listed. A number with no mark means an inactive call. The source made the active and inactive calls. The call rests on the fitted dose curve; in most records, active means well fitted curve in the direction sought with a large enough effect; inconclusive means small, poorly fitted or top-dose-only effect, or another doubt; inactive means no such curve, though single readings can be large; an effect the other way counts as inactive or inconclusive.

Assays:
[1] = test system: Zika virus NS2B-NS3 protease (linked construct); assay: Primary screen NINDS Rhodamine qHTS for Zika virus inhibitors (AID 1347160)
Outline: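 Single-chain NS2B-NS3 protease, 25 nM, pH 8.0; compounds preincubated 15 min. Activity: Rhodamine110 release from 1.5 microM substrate over 15 min, room temperature, data fitted to 4-parameter Hill.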

[2] = qHTS to identify inhibitors of the type 1 interferon - major histocompatibility complex class I in skeletal muscle: primary screen against the NCATS Mechanism Interrogation Plate v5.0 (MIPE) Libary (AID 1347411)
Outline: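 HLA-B HiBit myoblasts, dexamethasone-free medium + 4 ng/ml IFN-b, 24 h compound, 11-pt 1:3 from 46 uM final. Readout: Nano-Glo HiBiT lytic luminescence after 10 min lysis, RT.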

[3] = test system: Zika virus NS2B-NS3 protease (unlinked complex); assay: Primary screen GU Rhodamine qHTS for Zika virus inhibitors: Unlinked NS2B-NS3 protease assay (AID 1347159)
Outline: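 Unlinked NS2B/NS3, 25 nM; Rhod110 peptide, 1.5 microM; compounds, up to 114 microM. Reaction run 15 min at RT in 10 mM Tris-HCl pH 8.0, 0.01% Tween 20; kinetic fluorescence change fitted with a 4-parameter Hill model.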

[4] = target: Calcium and integrin-binding protein 1 (Homo sapiens) (UniProt Q99828); assay: Primary qHTS for Identification of Calcium Integrin Binding Protein 1 (CIB1) Competitor (AID 1508620)
Outline: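 CIB1-GST (1 uM final) and compound incubated 15 min at room temperature before adding FITC-alphaIIb peptide tracer (100 nM final). Competition for binding read by fluorescence polarization (ex 480, em 540) after another 15 min at room temperature.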

[5] = Confirmatory screen NINDS Rhodamine qHTS for Zika virus inhibitors (AID 1347161)
Outline: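 Enzyme (25 nM, linked NS2B-NS3) was preincubated 15 min with compound in 10 mM Tris-HCl pH 8.0, 0.01% Tween 20. Rhodamine110 substrate (1.5 microM) was then added and fluorescence read at start and after 15 min.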

[6] = test system: Zika virus NS2B-NS3 protease (linked); assay: 384 well plate NINDS AMC confirmatory qHTS for Zika virus inhibitors (AID 1347163)
Outline: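 Enzyme (5, 30 or 60 nM final) first met test compounds for ~15 min. The AMC-tagged peptide Ac-VKTGKR-AMC followed at 30 microM. Fluorescence was then recorded at 25 min and scaled against no-enzyme and no-inhibitor wells.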

[7] = test system: Zika virus NS2B-NS3 protease (linked construct); assay: 384 well plate NINDS Rhodamine confirmatory qHTS for Zika virus inhibitors (AID 1347164)
Outline: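 Cleavage of Ac-LKRR-Rhodamine 110 (10 microM final) by linked protease (final 5, 30 or 60 nM) was followed as fluorescence at 485/538 nm after 25 min, room temperature, dark. Compounds preincubated ~15 min.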

[8] = Vero cells viability qHTS for Zika virus inhibitors (AID 1347167)
Outline: (§1)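 Luminescent ATP readout (CellTiter Glo) after 30 min at 37 degrees C gives viability; cells in DMEM + 4% FBS were treated 24 to 48 hours with compound, following overnight attachment.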

[9] = Tertiary RLuc qRT-PCR qHTS assay for Zika virus inhibitors (AID 1347169)
Outline: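 Inhibition of ZIKV-RLuc replication in Vero cells, read as Renilla luminescence 1-1.5 hrs after live-cell substrate addition, following 48-72 hrs infection at MOI 1-2 in presence of compound.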

[10] = HepG2 cells viability qHTS for Zika virus inhibitors (AID 1347168)
Outline: as §1

[11] = qHTS to identify inhibitors of the type 1 interferon - major histocompatibility complex class I in skeletal muscle: primary screen against the NCATS Pharmaceutical Collection (AID 1347407)
Outline: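 A qHTS format is used: 8-point, 1:5 compound series with 46 uM top final concentration, applied alongside 4 ng/ml IFN-beta to HLA-B*08:01-HiBiT knock-in myoblasts. Luminescence is measured after 24 h treatment.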

[12] = target: Protein phosphatase 1D (Homo sapiens) (UniProt O15297); assay: RapidFire Mass Spectrometry qHTS Assay for Modulators of WT P53-Induced Phosphatase 1 (WIP1) (AID 1347424)
Outline: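 RapidFire mass spectrometry measured dephosphorylated peptide after 5 min room-temperature reaction of 2 uM VEPPL-pS-QETFS with 10 nM WIP1 (50 mM Tris-HCl pH 7.5, 30 mM MgCl2, 0.1 mM EGTA, BSA), following 1 hr compound preincubation; 1 uM isotope-labelled product standard.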

[13] = Primary qHTS for inhibitors of La Crosse Virus (LACV) - induced cell death in SH-SY5Y cells (AID 1508616)
Outline: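 Cytopathicity rescue screen: compounds pinned onto SH-SY5Y cells, which are then infected with LACV (MOI 0.01) and held 6 days at 37C. Percent activity is scaled between infected DMSO control and uninfected DMSO control.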

Sequence of Calcium and integrin-binding protein 1 (Homo sapiens) (Q99828 whole entry, looked up): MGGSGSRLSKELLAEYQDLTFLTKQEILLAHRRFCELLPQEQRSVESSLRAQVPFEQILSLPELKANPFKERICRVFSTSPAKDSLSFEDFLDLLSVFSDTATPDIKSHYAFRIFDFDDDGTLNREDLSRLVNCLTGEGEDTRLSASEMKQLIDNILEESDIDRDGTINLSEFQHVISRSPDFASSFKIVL
Sequence of Protein phosphatase 1D (Homo sapiens) (O15297 whole entry, looked up): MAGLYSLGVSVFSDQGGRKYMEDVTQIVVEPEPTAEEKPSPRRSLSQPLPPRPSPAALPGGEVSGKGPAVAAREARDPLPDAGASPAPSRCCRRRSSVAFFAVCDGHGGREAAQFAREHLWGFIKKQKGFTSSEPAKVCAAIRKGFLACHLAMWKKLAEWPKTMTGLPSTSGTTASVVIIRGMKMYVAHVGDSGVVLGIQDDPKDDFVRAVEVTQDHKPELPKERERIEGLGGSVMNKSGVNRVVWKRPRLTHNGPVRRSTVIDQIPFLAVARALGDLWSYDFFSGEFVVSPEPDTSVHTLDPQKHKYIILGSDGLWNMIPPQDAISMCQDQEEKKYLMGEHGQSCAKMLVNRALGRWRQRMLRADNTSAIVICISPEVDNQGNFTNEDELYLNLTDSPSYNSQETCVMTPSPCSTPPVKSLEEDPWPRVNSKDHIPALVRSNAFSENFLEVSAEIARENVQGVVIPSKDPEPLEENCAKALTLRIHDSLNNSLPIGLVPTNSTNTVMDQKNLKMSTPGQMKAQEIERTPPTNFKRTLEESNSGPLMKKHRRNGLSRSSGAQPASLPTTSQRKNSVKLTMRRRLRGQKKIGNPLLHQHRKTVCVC

With CC(C)c1cc(-c2n[nH]c(=O)n2-c2ccc3c(ccn3C)c2)c(O)cc1O the Potency [1] was “inactive”.

In the case of CC[C@@]1(O)C(=O)OCc2c1cc1n(c2=O)Cc2cc3cc(O)ccc3nc2-1, the Potency [1] was 20 µM (active) and the Potency [2] was 3.3 µM (active).

In the case of COc1cccc(-c2ccc(NC(=O)C3=C(C(=O)O)CCC3)c(F)c2)c1, the Potency [3] was 17.8 µM (active) and the outcome [4] was “inactive”.

For NC(=O)Nc1cc(-c2cccc(F)c2)sc1C(=O)N[C@H]1CCCNC1, the Potency [3] was “inactive”, the Potency [1] was “inactive” and the outcome [4] was “inactive”.

For CNC(=O)c1ccccc1Nc1nc(Nc2ccc(N3CCOCC3)cc2OC)ncc1Cl, the Potency [3] was “inactive”, the Potency [1] was “inactive” and the outcome [4] was “inactive”.

For O=C(Nc1cc(C(F)(F)F)cc(C(F)(F)F)c1)c1cc(Cl)ccc1O, the Potency [1] was 7.94 µM (active), the Potency [5] was 7.84 µM (active) and the Potency [6] was “inactive”. The Potency [7] was 35.5 µM (active), the Potency [8] was 1.47 µM (active) and the Potency [9] was 0.415 µM (active). The outcome [4] was “inactive”.

With Clc1ccc2ncc(-c3cccc(NC4CNC4)n3)n2c1 the Potency [1] was “inactive”, the Potency [2] was “inactive” and the outcome [4] was “inactive”.

In the case of Cc1cn2cc(C(=O)N(C)CCO)cc(N[C@@H]3CCOc4cccc(C)c43)c2n1, the Potency [1] was “inactive”.

With COC(=O)Nc1ccc(-c2nc(N3CCOCC3)c3cnn(C4CCN(Cc5cccnc5)CC4)c3n2)cc1 the Potency [3] was “inactive”, the Potency [1] was “inactive” and the outcome [4] was “inactive”.

In the case of Cc1c(NC(=O)OC[C@@H]2COCCN2)cn2ncnc(Nc3ccc4c(cnn4Cc4cccc(F)c4)c3)c12, the Potency [1] was “inactive”.

In the case of COc1cc(-c2nn(C3CCC(N4CCN(C(C)=O)CC4)CC3)c3ncnc(N)c23)ccc1NC(=O)c1cc2ccccc2n1C (configuration not stated), the Potency [1] was “inactive” and the Potency [2] was “inactive”.

With Cc1c(C)n(Cc2ccc(-c3ccccc3C(=O)O)cc2)c2ccc(C(=O)N[C@@H](C)c3ccc([N+](=O)[O-])cc3)cc12 the Potency [3] was 2.82 µM (active), the Potency [5] was 3.12 µM (active) and the Potency [6] was 112 µM (active). For the same molecule, the Potency [7] was 22.4 µM (active), the Potency [8] was “inactive” and the Potency [10] was “inactive”.

In the case of CS(=O)(=O)N1CCN(Cc2cc3nc(-c4cccc5[nH]ncc45)nc(N4CCOCC4)c3s2)CC1, the Potency [1] was “inactive”.

In the case of CN(C)c1nc(Cc2ccc(NC(=O)c3ccc4ccccc4c3)cc2)nc(Cl)c1CC(=O)O, the Potency [3] was 28.2 µM (active) and the outcome [4] was “inactive”.

With Cc1cn(-c2cc(NC(=O)c3ccc(C)c(Nc4nccc(-c5cccnc5)n4)c3)cc(C(F)(F)F)c2)cn1 the Potency [1] was “inactive” and the Potency [2] was “inactive”.

In the case of COc1cc2c(cc1-c1c(C)noc1C)ncc1[nH]c(=O)n([C@H](C)c3ccccn3)c12, the Potency [3] was “inactive”, the Potency [5] was “inactive” and the Potency [9] was 0.37 µM (active). For the same molecule, the outcome [4] was “inactive”.

With Cc1ccc(NC(=O)C2(c3ccc4c(c3)OC(F)(F)O4)CC2)nc1-c1cccc(C(=O)O)c1 the Potency [3] was 17.8 µM (active), the Potency [2] was “inactive” and the outcome [4] was “inactive”.

For COC(=O)Nc1nc2ccc(C(=O)c3ccc(F)cc3)cc2[nH]1, the Potency [3] was “inactive”, the Potency [1] was “inactive” and the outcome [4] was “inactive”.

For Cn1c(CNc2ccc(C(=N)N)cc2)nc2cc(C(=O)N(CCC(=O)O)c3ccccn3)ccc21, the Potency [1] was “inactive”, the activity change, negative = inhibition [2] was 5.59% [at 0.314 µM] and the outcome [4] was “inactive”.

In the case of N#Cc1c(O)c2c(-c3ccc(-c4ccccc4O)cc3)csc2[nH]c1=O, the Potency [1] was 2.51 µM (active), the Potency [5] was 2.2 µM (active) and 2.48 µM (active) and the Potency [6] was 8.91 µM (active). The Potency [7] was “inactive”, the Potency [8] was “inactive” and the Potency [10] was “inactive”. The Potency [9] was “inactive”, the Potency [2] was “inactive” and the outcome [4] was “inactive”.

In the case of O=C(Cc1ccc(-c2ccc(OCCN3CCOCC3)cc2)cn1)NCc1ccccc1, the Potency [1] was “inactive”.

In the case of CC(O)C1C(=O)N2C(C(=O)O)=C(SC3CNC(C(=O)N(C)C)C3)C(C)C12 (configuration not stated), the Potency [3] was “inactive”, the Potency [1] was “inactive” and the outcome [4] was “inactive”.

For O=C(O)C1(Cc2cccc(Nc3nccs3)n2)CCC(Oc2cccc(Cl)c2F)CC1 (configuration not stated), the Potency [1] was 4.47 µM (active), the Potency [5] was 3.5 µM (active) and the Potency [6] was 3.16 µM (active). The Potency [7] was 14.1 µM (active), the Potency [8] was “inactive” and the Potency [10] was “inactive”. For the same molecule, the Potency [2] was “inactive” and the outcome [4] was “inactive”.

In the case of CC(C)(C)c1cc(NC(=O)Nc2ccc(-c3cn4c(n3)sc3cc(OCCN5CCOCC5)ccc34)cc2)no1, the Potency [1] was “inactive”, the Potency [2] was “inactive” and the outcome [4] was “inactive”.

With CC(C)c1nn(-c2c(Cl)cccc2Cl)c2nc(Cc3ccc(OCCO)cc3)[nH]c(=O)c12 the Potency [3] was “inactive”, the Potency [1] was “inactive” and the outcome [4] was “inactive”.

With COc1cc(C(=O)NS(=O)(=O)c2ccccc2C)ccc1Cc1cn(C)c2ccc(NC(=O)OC3CCCC3)cc12 the Potency [6] was 141 µM (active), the Potency [7] was 28.2 µM (active) and the outcome [11] was “inactive”. The Potency [12] was 15.8 µM (active) and the outcome [13] was “inactive”.

For CC(C)c1ccccc1Cc1cc(C(=O)Nc2ccc(S(=O)(=O)c3ccccc3C(C)(C)C)cc2)c(O)c(O)c1O, the Potency [6] was 2.24 µM (active), the Potency [7] was 1.58 µM (active) and the Potency [9] was “inactive”.

With CN(C)CCCN=c1c2ccccc2n(C)c2[nH]c(=O)n(C)c(=O)c12 the Potency [2] was 16.5 µM (active) and the outcome [4] was “inactive”.

For CC(=O)OCCN1C(=O)c2c(C)nc3ccc(S(=O)(=O)N4CCOCC4)cc3c2C1=O, the Potency [2] was “inactive”.

With C=CC(=O)Nc1cc2c(Nc3ccc(F)c(Cl)c3)ncnc2cc1C#CC(C)(C)N1CCN(C)CC1 the Potency [2] was 8.29 µM (active) and the outcome [4] was “inactive”.
